Measured values as given in PubChem BioAssay (Tox21).
Inconclusive results are not listed. The source made the active and inactive calls. Unless noted, calls come from the whole dose curve; as a rule, active = well fitted curve in the direction sought with a large enough effect in the repeat runs; inconclusive = weak or mixed curves; inactive = no such curve, though single readings can be large; an effect the other way counts as inactive or inconclusive.

Columns and labels:
[1] = biological target: Thyrotropin receptor (Homo sapiens) (UniProt P16473); experiment: qHTS assay to identify small molecule agonists of the thyroid stimulating hormone receptor (TSHR) signaling pathway (AID 1224843; calls by dose curve; note: nearly all actives have a fitted effect of over 45% in size)
How it was run: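 Steps: seed 800 TSHR-HEK293 cells per well; add test compound and hold 30 min at ambient temperature; dispense cAMP-d2 then anti-cAMP cryptate; incubate 1 h at ambient; measure fluorescence intensity.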

[2] = qHTS assay to identify small molecule agonists of the hypoxia (HIF-1) signaling pathway - cell viability counter screen (AID 1224844; calls by dose curve; note: nearly all actives have a fitted effect of over 50% in size)
How it was run: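 Cells (HRE-bla ME-180, 2,000 per well) sat 5 hrs at 37C, got compound for 17 hrs, were read for CCF4-AM FRET, and were finally lysed with CellTiter-Glo for a 30 min room-temperature luminescence read.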

[3] = qHTS assay to identify small molecule agonists of H2AX (AID 1224845; active = well fitted activation curve with a large enough effect in the signal ratio in the repeat runs, not every such curve was filed as active; the % refers to the signal ratio)
How it was run: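 Wild-type CHO-K1 cells, plated overnight, exposed 3hr at 37C to 15 concentrations (0.76% DMSO final). Lysed, then HTRF anti-pH2AX (S139) cryptate and anti-H2AX-d2 antibodies, 24 hr room temperature; 665/620 nm emission read.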

[4] = qHTS assay to identify small molecule agonists of the hypoxia (HIF-1) signaling pathway (AID 1224846; active = well fitted activation curve with a large enough effect in the signal ratio in the repeat runs, not every such curve was filed as active; the % refers to the signal ratio)
How it was run: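 A low-serum medium (0.5% dialyzed FBS) holding 2,000 HRE-bla ME-180 cells per well is preincubated for 5 hrs, dosed with compounds by pintool, and kept a further 17 hrs at 37C, 5% CO2 before CCF4-AM FRET detection of beta-lactamase.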

[5] = qHTS assay to identify small molecule agonists of H2AX - cell viability counter screen (AID 1224847; calls by dose curve; note: top concentration of the series differs between compounds; nearly all actives have a fitted effect of over 30% in size)
How it was run: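 Cells plated first: CHO-K1, 1000 per well in 10% FBS medium, incubated overnight at 37C. Then 15-point compound titration added (final DMSO 0.76%) for 3 hr. Finally CellTiter-Glo added and luminescence read.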

[6] = qHTS assay to identify small molecule antagonists of the estrogen related receptor (ERR) signaling pathway from Tox21 library (AID 1224848); note: nearly all actives have a fitted effect of over 50% in size
How it was run: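 Luminescent reporter read-out (ONE-Glo) from NTP's ERR cell line after 18 h treatment at 37 C with DMSO-dissolved Tox21 compounds; cells pre-plated 6 h beforehand at 2,000 per well.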

[7] = qHTS assay to identify small molecule agonists of the estrogen related receptor (ERR) signaling pathway from Tox21 library (AID 1224849; calls by dose curve; note: nearly all actives have a fitted effect of over 15% in size); settings: ERR reporter cell line, ONE-Glo luciferase, 18 h; at 92.4 µM (top of the series) unless noted
How it was run: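 Screening used an NTP-provided ERR luciferase cell line. Compounds in DMSO were added 6 h after seeding and left 18 h at 37 C before a 30 min ONE-Glo step and luminescence reading.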

[8] = qHTS RealTime-Glo MT Cell Viability Assay in HepG2 cells - 24 hour (AID 1224867); note: nearly all actives have a fitted effect of over 50% in size
How it was run: (§1)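 Cell number in HepG2 cultures estimated from NanoLuc luminescence generated by metabolic reduction of a prosubstrate by living cells. The homogeneous, nonlytic format allowed repeated reads at 0, 8, 16, 24, 32 and 40 h of compound exposure.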

[9] = qHTS RealTime-Glo MT Cell Viability Assay in HEK293 cells - 32 hour (AID 1224868); note: top concentration of the series differs between compounds; nearly all actives have a fitted effect of over 50% in size
How it was run: (§2)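 Homogeneous bioluminescent viability format in HEK293 cells (600 cells/well). Following 5 h at 37 C/5% CO2, 23 nL compound was pintooled; the signal was measured repeatedly during 40 h incubation.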

[10] = A CellTox Green Cytotoxicity Assay to monitor cytotoxicity in HEK293 cells - 0 hour (AID 1224869); note: nearly all actives have a fitted effect of over 50% in size
How it was run: (§3)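 Fluorescence intensity, read at 0, 8, 16, 24, 32 and 40 h of compound treatment, reflected dye binding to DNA of dead HEK293 cells; compounds (23 nL, DMSO) were added 5 h after plating cells with reagent.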

[11] = qHTS RealTime-Glo MT Cell Viability Assay in HepG2 cells - 40 hour (AID 1224870); note: nearly all actives have a fitted effect of over 50% in size
How it was run: (§4)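 HepG2 cells (600/well) mixed with RealTime-Glo MT reagent, settled 5 h at 37 C/5% CO2 before compound addition. Nonlytic NanoLuc luminescence from viable-cell prosubstrate reduction read repeatedly during 40 h treatment at 37 C.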

[12] = A CellTox Green Cytotoxicity Assay to monitor cytotoxicity in HEK293 cells - 40 hour (AID 1224871); note: nearly all actives have a fitted effect of over 45% in size
How it was run: as §3

[13] = qHTS RealTime-Glo MT Cell Viability Assay in HepG2 cells - 8 hour (AID 1224873); note: nearly all actives have a fitted effect of over 55% in size
How it was run: as §4

[14] = qHTS RealTime-Glo MT Cell Viability Assay in HEK293 cells - 40 hour (AID 1224874); settings: RealTime-Glo luminescence; max response: stronger effect = lower value; note: nearly all actives have a fitted effect of over 50% in size
How it was run: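 Viable HEK293 cells reduce a cell-permeant prosubstrate; the product diffuses out and is consumed by NanoLuc in the medium to give light. Compounds went in after a 5 h incubation and plates were read over the treatment course.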

[15] = qHTS RealTime-Glo MT Cell Viability Assay in HepG2 cells - 32 hour (AID 1224877); note: nearly all actives have a fitted effect of over 55% in size
How it was run: as §1

[16] = A CellTox Green Cytotoxicity Assay to monitor cytotoxicity in HepG2 cells - 24 hour (AID 1224878); note: nearly all actives have a fitted effect of over 45% in size
How it was run: (§5)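 Using 1536-well format, dye-containing HepG2 suspension was seeded, allowed 5 h at 37 C/5% CO2, dosed by pintool with compounds, positive and negative controls, and imaged for fluorescence across 40 h.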

[17] = A CellTox Green Cytotoxicity Assay to monitor cytotoxicity in HepG2 cells - 40 hour (AID 1224879); note: nearly all actives have a fitted effect of over 40% in size
How it was run: as §5

[18] = qHTS RealTime-Glo MT Cell Viability Assay in HEK293 cells - 16 hour (AID 1224872)
How it was run: as §2

[19] = A CellTox Green Cytotoxicity Assay to monitor cytotoxicity in HEK293 cells - 24 hour (AID 1224875); note: nearly all actives have a fitted effect of over 45% in size
How it was run: as §3

[20] = A CellTox Green Cytotoxicity Assay to monitor cytotoxicity in HepG2 cells - 16 hour (AID 1224876); note: nearly all actives have a fitted effect of over 45% in size
How it was run: as §5
% is set by controls: 0 for no effect and ±100 for the full control effect.

Thyrotropin receptor (Homo sapiens), sequence (P16473 whole entry, looked up): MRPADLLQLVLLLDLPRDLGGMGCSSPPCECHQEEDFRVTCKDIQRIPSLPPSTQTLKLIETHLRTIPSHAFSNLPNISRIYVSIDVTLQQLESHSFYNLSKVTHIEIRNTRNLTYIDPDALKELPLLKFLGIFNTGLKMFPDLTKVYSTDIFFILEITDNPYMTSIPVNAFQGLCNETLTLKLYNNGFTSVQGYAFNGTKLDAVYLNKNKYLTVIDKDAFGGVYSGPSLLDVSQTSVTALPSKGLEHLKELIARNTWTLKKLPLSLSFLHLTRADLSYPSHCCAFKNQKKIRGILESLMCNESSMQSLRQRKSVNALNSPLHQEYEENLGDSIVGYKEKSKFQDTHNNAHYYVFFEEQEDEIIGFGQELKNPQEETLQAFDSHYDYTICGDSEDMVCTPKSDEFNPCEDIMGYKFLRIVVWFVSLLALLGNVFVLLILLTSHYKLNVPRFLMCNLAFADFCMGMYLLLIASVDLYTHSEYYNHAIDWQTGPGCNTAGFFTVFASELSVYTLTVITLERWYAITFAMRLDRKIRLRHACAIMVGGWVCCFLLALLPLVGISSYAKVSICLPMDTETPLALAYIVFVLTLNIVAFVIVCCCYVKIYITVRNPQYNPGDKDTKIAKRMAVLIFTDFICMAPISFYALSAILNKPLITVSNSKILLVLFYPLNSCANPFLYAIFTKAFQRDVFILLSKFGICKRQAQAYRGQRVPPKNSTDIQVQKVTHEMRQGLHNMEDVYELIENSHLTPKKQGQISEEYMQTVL

COC=O
inactive: activation [1] 0.0799% [at 8.39 µM] | activity change, negative = cytotoxicity [2] 10.2% [at 6.97 µM] | activation (H2AX phosphorylation) [3] -1.42% [at 14 µM] | activation [4] -0.206% [at 7.01 µM] | activity change, negative = cytotoxicity [5] -3.81% [at 14 µM] | activity, negative = inhibition [6] 14% [at 8.39 µM] | activity change, positive = activation [7] 6.68% [at 8.39 µM] | activity change, negative = cytotoxicity [8] 4.56% [at 6.97 µM] | activity change, negative = cytotoxic [9] 18.9% [at 6.97 µM] | cytotoxicity [10] -7.29% [at 6.97 µM] | activity change, negative = cytotoxic [11] 0.3% [at 6.97 µM] | cytotoxicity increase [12] -12.8% [at 6.97 µM] | viability change, negative = cytotoxic [13] 6.21% [at 6.97 µM] | max response [14] 19.4% | activity change, negative = cytotoxic [15] 2.87% [at 6.97 µM] | cytotoxicity [16] -6.04% [at 6.97 µM] | cytotoxicity increase [17] -7.18% [at 6.97 µM]

Cc1cc(SC2=C(O)C[C@@](CCc3ccc(N)cc3)(C(C)C)OC2=O)c(C(C)(C)C)cc1CO
inactive: Potency [1] | Potency [2] | Potency [3] | outcome [4] | Potency [5] | Potency [6] | activity change, positive = activation [7] -7.37% | outcome [8] | Potency [9] | Potency [10] | Potency [11] | Potency [12] | Potency [18] | outcome [13] | max response [14] -1.78% | Potency [19] | Potency [20] | Potency [15] | Potency [16] | Potency [17]

O=[N+]([O-])c1ccc(Cl)cc1Cl
inactive: Potency [1] | Potency [2] | Potency [3] | outcome [4] | Potency [5] | outcome [8] | Potency [9] | Potency [10] | Potency [11] | Potency [12] | Potency [18] | outcome [13] | max response [14] 2.44% | Potency [19] | Potency [15] | Potency [16] | Potency [17]

OCCc1ccncc1
inactive: Potency [1] | Potency [2] | Potency [3] | outcome [4] | Potency [5] | Potency [6] | activity change, positive = activation [7] 1.06% | outcome [8] | Potency [9] | Potency [10] | Potency [11] | Potency [12] | Potency [18] | outcome [13] | max response [14] -8.09% | Potency [19] | Potency [20] | Potency [15] | Potency [16] | Potency [17]

CCCCCCCCCCCCSCCOCCO
inactive: Potency [1] | Potency [2] | Potency [3] | outcome [4] | Potency [5] | Potency [6] | activity change, positive = activation [7] -7.91% [at 42.5 µM] | outcome [8] | Potency [10] | Potency [11] | Potency [12] | Potency [18] | outcome [13] | max response [14] -17.3% | Potency [19] | Potency [20] | Potency [15] | Potency [16] | Potency [17]

CC(Cc1ccccc1)(NC(=O)CN)c1ccccc1 (stereo not given)
inactive: Potency [1] | Potency [2] | Potency [3] | outcome [4] | Potency [5] | outcome [8] | Potency [9] | Potency [10] | Potency [11] | Potency [12] | Potency [18] | outcome [13] | max response [14] -3.14% | Potency [20] | Potency [15] | Potency [16] | Potency [17]

CCCCCCCCCCCCN1CCOCC1
inactive: Potency [1] | Potency [2] | Potency [3] | outcome [4] | Potency [5] | Potency [6] | activity change, positive = activation [7] -8.24% | outcome [8] | Potency [9] | Potency [10] | Potency [11] | Potency [12] | Potency [18] | outcome [13] | max response [14] 4.57% | Potency [19] | Potency [20] | Potency [15] | Potency [16] | Potency [17]
